# Compounds without any hit were thinned out: in the full panel of roughly 79,000, 15% have a hit. Unmarked numbers belong to inactive results. Active and inactive are the calls of the source. No stated cut-off is given here; in the data, active means growth inhibition above about 70%; inactive means the rest.
# Legend:
# [1] = NCI Yeast Anticancer Drug Screen. Data for the rad52 strain (AID 147);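 further: 0% = growth of vehicle-treated control cultures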; conditions: S. cerevisiae rad52 mutant growth inhibition, active compounds read high
# Outline: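 DNA repair-defective yeast; compound exposure; growth scored against vehicle controls.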
# [2] = NCI Yeast Anticancer Drug Screen. Data for the wt1 strain (AID 149);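 further: 0% = growth of vehicle-treated wt1 cultures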; conditions: S. cerevisiae wt1 strain (SPY 50644) growth inhibition, active compounds read high
# Outline: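 The wt1 strain was treated with compounds, and growth was compared with vehicle-treated cultures to give inhibition.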
# [3] = NCI Yeast Anticancer Drug Screen. Data for the rad50EPP+ strain (AID 151);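 further: 0% = growth of vehicle-treated control cultures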; conditions: S. cerevisiae rad50 mutant strain, active compounds read high
# Outline: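 rad50EPP+ yeast treated with test compounds. Readout: growth vs vehicle control.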
# [4] = NCI Yeast Anticancer Drug Screen. Data for the mgt1 strain (AID 153); conditions: S. cerevisiae mgt1 mutant growth inhibition, active compounds read high
# Outline: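 Growth inhibition relative to vehicle controls was scored for the mgt1 yeast strain after compound exposure.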
# [5] = NCI Yeast Anticancer Drug Screen. Data for the rad50 strain (AID 155);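 further: 0% = growth of vehicle-only cultures of the same strain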; conditions: S. cerevisiae rad50 strain growth inhibition, active compounds read high
# Outline: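 Cells are treated with compound, grown, and their growth is then scored against vehicle-only cultures of the same repair-deficient yeast strain.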
# [6] = NCI Yeast Anticancer Drug Screen. Data for the mec2-1 strain (AID 157); conditions: S. cerevisiae mec2-1 strain, active compounds read high
# Outline: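 Growth inhibition is read against vehicle-treated controls after compound exposure of the mec2-1 yeast strain, which is defective in DNA damage repair or cell cycle control.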
# [7] = NCI Yeast Anticancer Drug Screen. Data for the rad14 strain (AID 159);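 further: 0% = growth of vehicle-treated control cultures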; conditions: S. cerevisiae rad14 strain growth inhibition, active compounds read high
# Outline: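 Readout: yeast growth inhibition, referenced to vehicle-only cultures. Strain bears a defined alteration in DNA damage repair.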
# [8] = NCI Yeast Anticancer Drug Screen. Data for the sgs1 mgt1 strain (AID 161);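 further: 0% = growth of cultures given vehicle only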; conditions: S. cerevisiae sgs1 mgt1 strain, active compounds read high
# Outline: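 Compounds are added to genetically altered yeast, and growth is compared with cultures given vehicle alone to give percent inhibition.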
# [9] = NCI Yeast Anticancer Drug Screen. Data for the CLN2oe strain (AID 163);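 further: 0% = growth of vehicle-only control cultures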; conditions: S. cerevisiae CLN2oe strain, active compounds read high
# Outline: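 Compound-treated yeast; growth vs vehicle ctrl = % inhibition. Genetically altered strain (cell-cycle control).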
# [10] = NCI Yeast Anticancer Drug Screen. Data for the cln2 rad14 strain (AID 165);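 further: 0% = growth equal to vehicle treated cultures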; conditions: S. cerevisiae cln2 rad14 strain, active compounds read high
# Outline: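 Growth inhibition, relative to vehicle-treated controls, is the read-out. The test organism is a yeast strain with defined genetic alterations, cln2 rad14.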
# [11] = NCI Yeast Anticancer Drug Screen. Data for the bub3 strain (AID 167); conditions: S. cerevisiae bub3 mutant strain, active compounds read high
# Outline: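 Part of a panel of yeast mutants defective in DNA damage repair or cell cycle regulation. Each strain is grown with compound, and inhibition is calculated relative to solvent-treated cultures.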
# [12] = NCI Yeast Anticancer Drug Screen. Data for the wt2 strain (AID 169);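 further: 0% = growth of vehicle-treated yeast cultures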; conditions: S. cerevisiae wt2 strain growth inhibition, active compounds read high
# Outline: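 Compound exposure of yeast; growth compared with vehicle controls; inhibition reported.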
# [13] = NCI Yeast Anticancer Drug Screen. Data for the mlh1 strain (AID 171);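 further: 0% = growth of vehicle-treated control cultures of the same strain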; conditions: S. cerevisiae mlh1 strain growth inhibition, active compounds read high
# Outline: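 Compounds are applied to a genetically altered yeast strain, and its growth is compared with that of vehicle-treated cultures to give percent inhibition.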
# [14] = NCI Yeast Anticancer Drug Screen. Data for the sgs1 strain (AID 173);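 further: 0% = growth of vehicle-only control cultures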; conditions: S. cerevisiae sgs1 mutant, active compounds read high
# Outline: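 Compounds applied to genetically altered yeast; growth compared with vehicle-treated cultures to give % inhibition.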
# [15] = NCI Yeast Anticancer Drug Screen. Data for the mlh1 rad18 strain (AID 175); conditions: S. cerevisiae mlh1 rad18 strain growth inhibition, active compounds read high
# Outline: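 Cells of a genetically altered yeast strain, deficient in DNA damage repair, were treated with compound. Their growth was then compared with that of vehicle-treated cultures to give inhibition.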
# [16] = NCI Yeast Anticancer Drug Screen. Data for the rad18 strain (AID 177); conditions: S. cerevisiae rad18 mutant growth inhibition, active compounds read high
# Outline: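 Compounds are applied to a repair-deficient yeast strain, and growth is compared with that of vehicle-treated cultures to give percent inhibition.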
# [17] = at 5.0 µM (retest, dose inferred, filed as 0.5)
# [18] = at 50.0 µM (retest, dose inferred, filed as 5.0)
smiles,measurement,setting,value
CC1=CC(=O)C=CC1=Nc1cc(Cl)c(O)c(Cl)c1,growth inhibition,[1]; at 1.2 µM,-39%
same,growth inhibition,[1]; at 3.7 µM,-29%
same,growth inhibition,[1]; at 11.0 µM,7%
same,growth inhibition,[1]; at 33.0 µM,66%
same,growth inhibition,[1]; at 100.0 µM,92% (active)
same,growth inhibition,[2]; at 1.2 µM,-30%
same,growth inhibition,[2]; at 3.7 µM,-24%
same,growth inhibition,[2]; at 11.0 µM,-12%
same,growth inhibition,[2]; at 33.0 µM,52%
same,growth inhibition,[2]; at 100.0 µM,93% (active)
same,growth inhibition,[3]; at 1.2 µM,-31%
same,growth inhibition,[3]; at 3.7 µM,-15%
same,growth inhibition,[3]; at 11.0 µM,-16%
same,growth inhibition,[3]; at 33.0 µM,27%
same,growth inhibition,[3]; at 100.0 µM,70% (active)
same,growth inhibition,[4]; at 1.2 µM,-4%
same,growth inhibition,[4]; at 3.7 µM,4%
same,growth inhibition,[4]; at 11.0 µM,9%
same,growth inhibition,[4]; at 33.0 µM,40%
same,growth inhibition,[4]; at 100.0 µM,94% (active)
same,growth inhibition,[5]; at 1.2 µM,-2%
same,growth inhibition,[5]; at 3.7 µM,8%
same,growth inhibition,[5]; [17],55%
same,growth inhibition,[5]; at 11.0 µM,8%
same,growth inhibition,[5]; at 33.0 µM,62%
same,growth inhibition,[5]; [18],53%
same,growth inhibition,[5]; at 50.0 µM,81.4% (active)
same,growth inhibition,[5]; at 100.0 µM,91% (active)
same,growth inhibition,[6]; at 1.2 µM,-21%
same,growth inhibition,[6]; at 3.7 µM,-16%
same,growth inhibition,[6]; [17],63%
same,growth inhibition,[6]; at 11.0 µM,-4%
same,growth inhibition,[6]; at 33.0 µM,55%
same,growth inhibition,[6]; [18],48%
same,growth inhibition,[6]; at 50.0 µM,79.3% (active)
same,growth inhibition,[6]; at 100.0 µM,93% (active)
same,growth inhibition,[7]; at 1.2 µM,-43%
same,growth inhibition,[7]; at 3.7 µM,-31%
same,growth inhibition,[7]; at 11.0 µM,-30%
same,growth inhibition,[7]; at 33.0 µM,38%
same,growth inhibition,[7]; at 100.0 µM,89% (active)
same,growth inhibition,[8]; [17],-4%
same,growth inhibition,[8]; [18],93% (active)
same,growth inhibition,[8]; at 50.0 µM,83.7% (active)
same,growth inhibition,[9]; at 1.2 µM,-2%
same,growth inhibition,[9]; at 3.7 µM,-9%
same,growth inhibition,[9]; at 11.0 µM,22%
same,growth inhibition,[9]; at 33.0 µM,45%
same,growth inhibition,[9]; at 100.0 µM,90% (active)
same,growth inhibition,[10]; [17],48%
same,growth inhibition,[10]; [18],94% (active)
same,growth inhibition,[10]; at 50.0 µM,77.2% (active)
same,growth inhibition,[11]; at 1.2 µM,7%
same,growth inhibition,[11]; at 3.7 µM,11%
same,growth inhibition,[11]; [17],45%
same,growth inhibition,[11]; at 11.0 µM,8%
same,growth inhibition,[11]; at 33.0 µM,49%
same,growth inhibition,[11]; [18],91% (active)
same,growth inhibition,[11]; at 50.0 µM,83% (active)
same,growth inhibition,[11]; at 100.0 µM,92% (active)
same,growth inhibition,[12]; at 1.2 µM,-31%
same,growth inhibition,[12]; at 3.7 µM,-20%
same,growth inhibition,[12]; at 11.0 µM,-14%
same,growth inhibition,[12]; at 33.0 µM,30%
same,growth inhibition,[12]; at 100.0 µM,94% (active)
same,growth inhibition,[13]; at 1.2 µM,-51%
same,growth inhibition,[13]; at 3.7 µM,-24%
same,growth inhibition,[13]; at 11.0 µM,-21%
same,growth inhibition,[13]; at 33.0 µM,10%
same,growth inhibition,[13]; at 100.0 µM,91% (active)
same,growth inhibition,[14]; at 1.2 µM,-50%
same,growth inhibition,[14]; at 3.7 µM,-42%
same,growth inhibition,[14]; at 11.0 µM,-17%
same,growth inhibition,[14]; at 33.0 µM,43%
same,growth inhibition,[14]; at 100.0 µM,89% (active)
same,growth inhibition,[15]; [17],40%
same,growth inhibition,[15]; [18],48%
same,growth inhibition,[15]; at 50.0 µM,82% (active)
same,growth inhibition,[16]; at 1.2 µM,-11%
same,growth inhibition,[16]; at 3.7 µM,-10%
same,growth inhibition,[16]; at 11.0 µM,-9%
same,growth inhibition,[16]; at 33.0 µM,60%
same,growth inhibition,[16]; at 100.0 µM,91% (active)
C/C(=N\OCC(O)CNCCSCc1ccccc1)c1ccccc1Cl (stereo unspecified),growth inhibition,[1]; at 1.2 µM,2%
same,growth inhibition,[1]; at 3.7 µM,5%
same,growth inhibition,[1]; at 11.0 µM,26%
same,growth inhibition,[1]; at 33.0 µM,45%
same,growth inhibition,[1]; at 100.0 µM,80% (active)
same,growth inhibition,[2]; at 1.2 µM,-3%
same,growth inhibition,[2]; at 3.7 µM,0%
same,growth inhibition,[2]; at 11.0 µM,6%
same,growth inhibition,[2]; at 33.0 µM,19%
same,growth inhibition,[2]; at 100.0 µM,40%
same,growth inhibition,[3]; at 1.2 µM,-1%
same,growth inhibition,[3]; at 3.7 µM,0%
same,growth inhibition,[3]; at 11.0 µM,2%
same,growth inhibition,[3]; at 33.0 µM,6%
same,growth inhibition,[3]; at 100.0 µM,12%
same,growth inhibition,[4]; at 1.2 µM,4%
same,growth inhibition,[4]; at 3.7 µM,9%
same,growth inhibition,[4]; at 11.0 µM,34%
same,growth inhibition,[4]; at 33.0 µM,85% (active)
same,growth inhibition,[4]; at 100.0 µM,100% (active)
same,growth inhibition,[5]; at 1.2 µM,12%
same,growth inhibition,[5]; at 3.7 µM,-12%
same,growth inhibition,[5]; [17],40%
same,growth inhibition,[5]; at 11.0 µM,64%
same,growth inhibition,[5]; at 33.0 µM,77% (active)
same,growth inhibition,[5]; [18],69%
same,growth inhibition,[5]; at 50.0 µM,80.9% (active)
same,growth inhibition,[5]; at 100.0 µM,95% (active)
same,growth inhibition,[6]; at 1.2 µM,3%
same,growth inhibition,[6]; at 3.7 µM,4%
same,growth inhibition,[6]; [17],2%
same,growth inhibition,[6]; at 11.0 µM,28%
same,growth inhibition,[6]; at 33.0 µM,50%
same,growth inhibition,[6]; [18],48%
same,growth inhibition,[6]; at 50.0 µM,82.7% (active)
same,growth inhibition,[6]; at 100.0 µM,88% (active)
same,growth inhibition,[7]; at 1.2 µM,30%
same,growth inhibition,[7]; at 3.7 µM,46%
same,growth inhibition,[7]; at 11.0 µM,85% (active)
same,growth inhibition,[7]; at 33.0 µM,99% (active)
same,growth inhibition,[7]; at 100.0 µM,99% (active)
same,growth inhibition,[8]; [17],30%
same,growth inhibition,[8]; [18],58%
same,growth inhibition,[8]; at 50.0 µM,87.5% (active)
same,growth inhibition,[9]; at 1.2 µM,-3%
same,growth inhibition,[9]; at 3.7 µM,12%
same,growth inhibition,[9]; at 11.0 µM,30%
same,growth inhibition,[9]; at 33.0 µM,47%
same,growth inhibition,[9]; at 100.0 µM,75% (active)
same,growth inhibition,[10]; [17],14%
same,growth inhibition,[10]; [18],61%
same,growth inhibition,[10]; at 50.0 µM,66.8%
same,growth inhibition,[11]; at 1.2 µM,6%
same,growth inhibition,[11]; at 3.7 µM,25%
same,growth inhibition,[11]; [17],29%
same,growth inhibition,[11]; at 11.0 µM,54%
same,growth inhibition,[11]; at 33.0 µM,81% (active)
same,growth inhibition,[11]; [18],73% (active)
same,growth inhibition,[11]; at 50.0 µM,86% (active)
same,growth inhibition,[11]; at 100.0 µM,97% (active)
same,growth inhibition,[12]; at 1.2 µM,-1%
same,growth inhibition,[12]; at 3.7 µM,8%
same,growth inhibition,[12]; at 11.0 µM,11%
same,growth inhibition,[12]; at 33.0 µM,30%
same,growth inhibition,[12]; at 100.0 µM,81% (active)
same,growth inhibition,[13]; at 1.2 µM,3%
same,growth inhibition,[13]; at 3.7 µM,4%
same,growth inhibition,[13]; at 11.0 µM,24%
same,growth inhibition,[13]; at 33.0 µM,71% (active)
same,growth inhibition,[13]; at 100.0 µM,99% (active)
same,growth inhibition,[14]; at 1.2 µM,8%
same,growth inhibition,[14]; at 3.7 µM,17%
same,growth inhibition,[14]; at 11.0 µM,41%
same,growth inhibition,[14]; at 33.0 µM,69%
same,growth inhibition,[14]; at 100.0 µM,97% (active)
same,growth inhibition,[15]; [17],21%
same,growth inhibition,[15]; [18],41%
same,growth inhibition,[15]; at 50.0 µM,95.3% (active)
same,growth inhibition,[16]; at 1.2 µM,12%
same,growth inhibition,[16]; at 3.7 µM,32%
same,growth inhibition,[16]; at 11.0 µM,55%
same,growth inhibition,[16]; at 33.0 µM,80% (active)
same,growth inhibition,[16]; at 100.0 µM,97% (active)

# Source: PubChem BioAssay (NCI)
